Measured values published in PubChem BioAssay (NCI).
Where “and” joins values, the source holds several entries; their conditions need not be identical. Identical values can stand only once. This is part of a sample that, as a whole, favours compounds with a hit. Of some 83,000 tested, about 20% had one in any assay.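 Treatment: one concentration, 48 hours, 96-well format. Scoring: percent growth, with anything below 10 considered active.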 Calls of active or inactive are those of the source.

Tests used:
Test in all cases: NCI-60 one-dose screen, 48 h (100 = growth as untreated, 0 = no growth, -100 = all killed)
Settings in all cases: 10 µM unless noted
UACC-62 melanoma = system: UACC-62 melanoma
TK-10 renal = system: TK-10 renal
HT29 colon = system: HT29 colon
SNB-75 CNS = system: SNB-75 CNS
SNB-19 CNS = system: SNB-19 CNS
PC-3 prostate = system: PC-3 prostate
SK-MEL-5 melanoma = system: SK-MEL-5 melanoma
LOX IMVI melanoma = system: LOX IMVI melanoma
SK-MEL-28 melanoma = system: SK-MEL-28 melanoma
SK-MEL-2 melanoma = system: SK-MEL-2 melanoma
SN12C renal = system: SN12C renal
ACHN renal = system: ACHN renal
CAKI-1 renal = system: CAKI-1 renal
A498 renal = system: A498 renal
CCRF-CEM leukemia = system: CCRF-CEM leukemia

With `CC1(C)CCCC(C)(C2CCC3(C)C2C(O)CC2C4(C)CCC(O)C(C)(C)C4C(O)CC23C)O1` (configuration not stated) as the compound, how does the growth (UACC-62 melanoma) read?
Its growth is -76.6% [100 µM] (active) and -83.9% [100 µM] (active).

And the growth (TK-10 renal)?
Its growth is 4.11% [100 µM] (active) and -96.5% [100 µM] (active).

How did the growth (UACC-62 melanoma) turn out when `COc1ccc(CC2c3cc(OC)c(OC)c(OC)c3CC[N+]2(C)C)cc1Oc1ccc(CC2c3cc4c(c(OC)c3CCN2C)OCO4)cc1` (configuration not stated) was run?
The growth was 80% [100 µM] (inactive) and 8.64% [100 µM] (active).

And the growth (TK-10 renal)?
The growth was 85.8% [100 µM] (inactive) and 47.5% [100 µM] (inactive).

With `CCCCCCCCCCCCCCNc1nc(CO)ncc1-c1ccc(C(F)(F)F)cc1` as the compound, how does the growth (HT29 colon) read?
Its growth is 104% (inactive).

And the growth (SNB-75 CNS)?
Its growth is 74.2% (inactive).

And the growth (SNB-19 CNS)?
Its growth is 118% (inactive).

And the growth (PC-3 prostate)?
The growth was 94.6% (inactive).

And the growth (SK-MEL-5 melanoma)?
The growth was 98.5% (inactive).

And the growth (UACC-62 melanoma)?
Its growth is 95.5% (inactive).

What about the growth (LOX IMVI melanoma) of the same compound?
Its growth is 91.6% (inactive).

What about the growth (SK-MEL-28 melanoma) of the same compound?
The growth was 108% (inactive).

And the growth (SK-MEL-2 melanoma)?
Its growth is 94.6% (inactive).

What about the growth (SN12C renal) of the same compound?
Its growth is 102% (inactive).

And the growth (TK-10 renal)?
Its growth is 98.9% (inactive).

What about the growth (ACHN renal) of the same compound?
Its growth is 102% (inactive).

What about the growth (CAKI-1 renal) of the same compound?
The growth was 93.8% (inactive).

What about the growth (A498 renal) of the same compound?
The growth was 86.4% (inactive).

What about the growth (CCRF-CEM leukemia) of the same compound?
The growth was 93.6% (inactive).

`O=C1NC(=S)NC1C(Cc1ccccc1)c1ccco1` (configuration not stated) was tested. Which growth (UACC-62 melanoma) did it give?
The growth was 36.5% [100 µM] (inactive) and 57.6% [100 µM] (inactive).

What about the growth (TK-10 renal) of the same compound?
The growth was 80.1% [100 µM] (inactive) and 73% [100 µM] (inactive).

For `CC#CC#C/C=C1/C=CC2(CCCCO2)O1` (configuration not stated), which growth (UACC-62 melanoma) is on record?
The growth was 63.2% [100 µM] (inactive) and 4.56% [100 µM] (active).

What about the growth (TK-10 renal) of the same compound?
The growth was 112% [100 µM] (inactive) and -41.5% [100 µM] (active).

How did the growth (UACC-62 melanoma) turn out when `CCOC(=O)C1(C#N)C(=O)c2cc[n+](CC[n+]3ccc4c(c3)C(=O)C(C#N)(C(=O)OCC)C4=O)cc2C1=O` (configuration not stated) was run?
The growth was 66.6% [100 µM] (inactive) and 29.5% [100 µM] (inactive).

And the growth (TK-10 renal)?
Its growth is 141% [100 µM] (inactive) and 101% [100 µM] (inactive).

For `CCCCCCCCCc1cc(=O)c2c(O)cc(O)cc2o1`, which growth (UACC-62 melanoma) is on record?
The growth was -88.9% [100 µM] (active) and -100% [100 µM] (active).

What about the growth (TK-10 renal) of the same compound?
Its growth is -87.9% [100 µM] (active) and -100% [100 µM] (active).

Which growth (UACC-62 melanoma) does the source give for `CC(=O)Nc1c(C)cc2c(nc3n2CCC3OC(C)=O)c1[N+](=O)[O-]` (configuration not stated) here?
The growth was 134% [100 µM] (inactive) and 108% [100 µM] (inactive).

What about the growth (TK-10 renal) of the same compound?
The growth was 120% [100 µM] (inactive) and 104% [100 µM] (inactive).

With `CC(C)(C)O/N=C/c1cc(NC(=S)c2ccsc2)ccc1Cl` as the compound, how does the growth (UACC-62 melanoma) read?
Its growth is -90.7% [100 µM] (active) and -85.1% [100 µM] (active).

What about the growth (TK-10 renal) of the same compound?
The growth was -90.2% [100 µM] (active) and -20.8% [100 µM] (active).

Which results are given for `Cc1cc2c3c(nc4ccccc42)C(=O)c2cccnc2-c3n1`?
growth (UACC-62 melanoma): -89.9% [100 µM] (active) and -100% [100 µM] (active); growth (TK-10 renal): -10.8% [100 µM] (active) and -100% [100 µM] (active)

Which results are given for `Cc1cc(N2CCCC2)c([N+](=O)[O-])cc1[N+](=O)[O-]`?
growth (UACC-62 melanoma): 64.5% [100 µM] (inactive) and 32.1% [100 µM] (inactive); growth (TK-10 renal): 89.8% [100 µM] (inactive) and 75.9% [100 µM] (inactive)

What does the source list for `O=[N+]([O-])c1cccc(-c2ncnc(-c3cccc([N+](=O)[O-])c3)n2)c1`?
growth (UACC-62 melanoma): 53.2% [100 µM] (inactive) and 0.549% [100 µM] (active); growth (TK-10 renal): 38.8% [100 µM] (inactive) and -100% [100 µM] (active)

For `Cc1ccc(NC(=S)C#N)c(C)c1`, which growth (UACC-62 melanoma) is on record?
Its growth is 41.9% [100 µM] (inactive) and 1.46% [100 µM] (active).

What about the growth (TK-10 renal) of the same compound?
Its growth is 93.1% [100 µM] (inactive) and 43.3% [100 µM] (inactive).

With `N#CC1C(=O)N(c2ccccc2)NC12OC(=O)c1ccncc12` (configuration not stated) as the compound, how does the growth (UACC-62 melanoma) read?
The growth was 69.2% [20 µM] (inactive) and 17.2% [20 µM] (inactive).

What about the growth (TK-10 renal) of the same compound?
Its growth is 88.7% [20 µM] (inactive) and 4.38% [20 µM] (active).

With `CC(=O)O[C@@H]1C[C@@]2(C)[C@@H]3CC=C4[C@@H](C[C@H](O)C(=O)C4(C)C)[C@]3(C)C(=O)C[C@]2(C)[C@H]1[C@@](C)(O)C(=O)/C=C/C(C)(C)OC(C)=O` as the compound, how does the growth (UACC-62 melanoma) read?
Its growth is -64.4% [100 µM] (active) and -99.7% [100 µM] (active).

What about the growth (TK-10 renal) of the same compound?
The growth was -62% [100 µM] (active) and -91% [100 µM] (active).

Which results are given for `Nc1cc2c3c(cccc3c1)C(=O)N(c1ccc(OCCN3CCCC3)cc1)C2=O`?
growth (UACC-62 melanoma): -37.5% [100 µM] (active) and -91.1% [100 µM] (active); growth (TK-10 renal): 33.8% [100 µM] (inactive) and -100% [100 µM] (active)

What does the source list for `CC1(C)CC2(C)OC(=N)C1(C#N)C2(C#N)C#N` (configuration not stated)?
growth (UACC-62 melanoma): -92.9% [100 µM] (active); growth (TK-10 renal): -89.5% [100 µM] (active) and -77.9% [100 µM] (active)

For `Nc1nc(Nc2cc(F)c(Cl)c(F)c2)cc(=O)[nH]1`, which growth (UACC-62 melanoma) is on record?
Its growth is 85.2% [100 µM] (inactive) and -90.5% [100 µM] (active).

And the growth (TK-10 renal)?
The growth was 111% [100 µM] (inactive) and 27.1% [100 µM] (inactive).

For `N#CC1=C(N)OC(c2cccc([N+](=O)[O-])c2)C1(C#N)C#N` (configuration not stated), which growth (UACC-62 melanoma) is on record?
Its growth is -52.1% [100 µM] (active) and -93.7% [100 µM] (active).

And the growth (TK-10 renal)?
Its growth is -66.6% [100 µM] (active) and -87.5% [100 µM] (active).

What does the source list for `C#CCn1c2c(c3ccccc3c1=O)C(=O)c1ccccc1-2`?
growth (UACC-62 melanoma): 16% [100 µM] (inactive) and -100% [100 µM] (active); growth (TK-10 renal): 17.2% [100 µM] (inactive) and -69.9% [100 µM] (active)

What does the source list for `CCCCOC(=O)C1CN2C(=NC1(C(F)(F)F)C(F)(F)F)Sc1ccccc12` (configuration not stated)?
growth (UACC-62 melanoma): 4.45% [100 µM] (active) and 54.9% [100 µM] (inactive); growth (TK-10 renal): 33.3% [100 µM] (inactive) and 71.4% [100 µM] (inactive)

How did the growth (UACC-62 melanoma) turn out when `Cc1ccc(/C=N/Nc2ccc3ccccc3n2)s1` was run?
Its growth is 11.2% [100 µM] (inactive) and -100% [100 µM] (active).

What about the growth (TK-10 renal) of the same compound?
The growth was 50.5% [100 µM] (inactive) and 7.78% [100 µM] (active).

Which results are given for `O=c1c(-c2ccc3c(c2)OCO3)coc2c3c(ccc12)OCO3`?
growth (UACC-62 melanoma): 49.2% [100 µM] (inactive) and -100% [100 µM] (active); growth (TK-10 renal): -27.5% [100 µM] (active) and -100% [100 µM] (active)

For `N#Cc1c(SCc2ccccc2)nc(-c2ccccc2)[nH]c1=S`, which growth (UACC-62 melanoma) is on record?
The growth was -44.7% [100 µM] (active) and 1.92% [100 µM] (active).

What about the growth (TK-10 renal) of the same compound?
Its growth is 9.89% [100 µM] (active) and 3.82% [100 µM] (active).

Which results are given for `O=C1c2c(O)ccc(O)c2C(=O)c2c(NCCNC(=O)C(O)C(O)C(O)C(O)CO)ccc(NCCNC(=O)C(O)C(O)C(O)C(O)CO)c21` (configuration not stated)?
growth (UACC-62 melanoma): -100% [100 µM] (active); growth (TK-10 renal): -82.4% [100 µM] (active) and -95.9% [100 µM] (active)

How did the growth (UACC-62 melanoma) turn out when `CC(=O)OC(=C(C#N)C#N)c1nccnc1C(C)=O` was run?
Its growth is 96.4% [20 µM] (inactive) and -99.5% [20 µM] (active).

What about the growth (TK-10 renal) of the same compound?
Its growth is 102% [20 µM] (inactive) and -96% [20 µM] (active).

What does the source list for `CCCCOC(=O)C1CC[C@H]2[C@@H]3CCc4cc(OC(=O)c5cccc6c(=O)c7ccccc7[nH]c56)ccc4[C@H]3CC[C@]12C` (some centres not stated)?
growth (UACC-62 melanoma): -100% [50 µM] (active); growth (TK-10 renal): -100% [50 µM] (active)

Which results are given for `CCOC(=O)/C(C#N)=C(/NNc1ccccc1)c1ccncc1C(=O)O`?
growth (UACC-62 melanoma): 61.3% [100 µM] (inactive) and 11.4% [100 µM] (inactive); growth (TK-10 renal): 79.5% [100 µM] (inactive) and -58% [100 µM] (active)

`CCOC(=O)c1nc2cc(C(F)(F)F)ccc2nc1Nc1ccc(F)cc1` was tested. Which growth (UACC-62 melanoma) did it give?
Its growth is 33.3% [100 µM] (inactive) and -17.1% [100 µM] (active).

What about the growth (TK-10 renal) of the same compound?
Its growth is 42.7% [100 µM] (inactive) and 3.59% [100 µM] (active).

Which growth (UACC-62 melanoma) does the source give for `CC(O)c1cc2c(s1)C(=O)c1c(C(C)O)csc1C2=O` (configuration not stated) here?
Its growth is -61.9% [100 µM] (active) and -94.6% [100 µM] (active).

And the growth (TK-10 renal)?
Its growth is -20.6% [100 µM] (active) and -88.8% [100 µM] (active).

For `COC(=O)c1ccc(CCc2cc(O)c(Br)cc2O)cc1`, which growth (UACC-62 melanoma) is on record?
Its growth is -96.8% [100 µM] (active) and -100% [100 µM] (active).

What about the growth (TK-10 renal) of the same compound?
Its growth is -97.6% [100 µM] (active) and -100% [100 µM] (active).

What does the source list for `CC(=O)c1cc2c(s1)C(=O)c1sccc1C2=O`?
growth (UACC-62 melanoma): -45.9% [100 µM] (active) and -100% [100 µM] (active); growth (TK-10 renal): -14.4% [100 µM] (active) and -100% [100 µM] (active)
